Unmarked numbers belong to inactive results.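 Rule for the calls: active = growth AUC significantly below the DMSO wells by Dunnett test; inactive = the rest.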

The subject of the test is Carnobacterium 1 (Carnobacterium gallinarum). Put plainly: relative growth (AUC of 72 h growth curve relative to DMSO control, dAUC) (ratio); higher = more growth (less inhibition), active = hit call of the paper. The following applies: 20 µM. The procedure: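 Environmental bacterial isolates (Iceland stream sediment and Silwood Park soil) and whole stream-sediment communities were grown in LB from a 1:100 dilution with each pesticide at 20 µM (1% DMSO). A600 was read hourly for 72 h and the area under a spline-fitted growth curve (AUC) was computed. dAUC is the mean AUC of 3 biological replicates divided by the mean AUC of the DMSO controls. Significance was tested by Dunnett's test against the DMSO control.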
Take `CCOc1cc(Oc2ccc(C(F)(F)F)cc2Cl)ccc1[N+](=O)[O-]`: the relative growth was 0.874.

For `CCC(=O)Nc1ccc(Cl)c(Cl)c1`, the relative growth is 0.897.

As for `COCc1cnc(C2=NC(C)(C(C)C)C(=O)N2)c(C(=O)O)c1` (stereo not given), the relative growth is 0.837.

For `CC1(C(=O)Nc2ccc(O)c(Cl)c2Cl)CCCCC1`, the relative growth was 0.935.

`CC(C)NC(=O)N1CC(=O)N(c2cc(Cl)cc(Cl)c2)C1=O`: the relative growth is 1.02.

For `CC1(C)[C@H](C(=O)O[C@H](C#N)c2cccc(Oc3ccccc3)c2)[C@@H]1C=C(Br)Br`, the relative growth is 1.47.

Regarding `COc1ccc(C(=CC(=O)N2CCOCC2)c2ccc(Cl)cc2)cc1OC` (mixture of isomers), the relative growth was 1.56.

Take `CCCCOC(=O)[C@H](C)Oc1ccc(Oc2ccc(C#N)cc2F)cc1`: the relative growth is 0.961.

Consider `OC(Cc1ccccc1Cl)(Cn1nc[nH]c1=S)C1(Cl)CC1` (stereo not given), for which the relative growth was 0.829.

`COC(=O)NC(=S)Nc1ccccc1NC(=S)NC(=O)OC`: the relative growth is 0.745.

In the case of `CCNc1nc(Cl)nc(NC(C)C)n1`, the relative growth was 1.18.

Take `ClC1C(Cl)C(Cl)C(Cl)C(Cl)C1Cl` (stereo not given): the relative growth was 0.955.

As for `COc1cc(OC)nc(NC(=O)NS(=O)(=O)c2ncccc2C(=O)N(C)C)n1`, the relative growth is 1.09.

Take `COC(=O)c1ccccc1S(=O)(=O)NC(=O)Nc1nc(C)nc(OC)n1`: the relative growth was 1.2.

As for `CCC(C)(C)C(=O)OC1=C(c2ccc(Cl)cc2Cl)C(=O)OC12CCCCC2`, the relative growth is 1.13.

For `O=C(O)COc1ccc(Cl)cc1Cl`, the relative growth is 1.06.

Take `CC(C)(C)C(O)(CCc1ccc(Cl)cc1)Cn1cncn1` (stereo not given): the relative growth is 0.864.

Turning to `CC(Oc1ccc(Oc2ncc(C(F)(F)F)cc2Cl)cc1)C(=O)O` (stereo not given), the relative growth is 1.23.

Consider `CC(C)(C)[C@@H](O)[C@H](Oc1ccc(Cl)cc1)n1cncn1`, for which the relative growth was 1.06.

Take `O=[N+]([O-])/N=C1\NCCN1Cc1ccc(Cl)nc1`: the relative growth was 1.26.

Take `OC(Cn1cncn1)(c1ccc(F)cc1)c1ccccc1F` (stereo not given): the relative growth was 1.15.

As for `CC[C@H](C)[C@H]1O[C@]2(C=C[C@@H]1C)C[C@@H]1C[C@@H](C/C=C(\C)[C@@H](O[C@H]3C[C@H](OC)[C@@H](O[C@H]4C[C@H](OC)[C@@H](O)[C@H](C)O4)[C@H](C)O3)[C@@H](C)/C=C/C=C3\CO[C@@H]4[C@H](O)C(C)=C[C@@H](C(=O)O1)[C@]34O)O2.CO[C@H]1C[C@H](O[C@H]2[C@H](C)O[C@@H](O[C@@H]3/C(C)=C/C[C@@H]4C[C@@H](C[C@]5(C=C[C@H](C)[C@@H](C(C)C)O5)O4)OC(=O)[C@@H]4C=C(C)[C@@H](O)[C@H]5OC/C(=C\C=C\[C@@H]3C)[C@]54O)C[C@@H]2OC)O[C@@H](C)[C@@H]1O`, the relative growth is 0.726.

Turning to `CC1COC(Cn2cncn2)(c2ccc(Oc3ccc(Cl)cc3)cc2Cl)O1` (stereo not given), the relative growth was 1.19.

Take `CCC(C)c1ccccc1OC(=O)NC` (stereo not given): the relative growth was 1.11.

Take `CCOP(=S)(OCC)Oc1cc(C)nc(C(C)C)n1`: the relative growth was 0.908.

Turning to `COP(N)(=O)SC` (stereo not given), the relative growth is 0.69.

Regarding `CCN(CC)c1nc(C)cc(OP(=S)(OC)OC)n1`, the relative growth was 1.07.

For `Cc1c(COC(=O)[C@@H]2[C@H](/C=C(\Cl)C(F)(F)F)C2(C)C)cccc1-c1ccccc1` (racemic), the relative growth is 1.17.

Turning to `CC(C)CC(C)c1sccc1NC(=O)c1cn(C)nc1C(F)(F)F` (stereo not given), the relative growth was 0.721.

Regarding `CN1COCN(Cc2cnc(Cl)s2)/C1=N\[N+](=O)[O-]`, the relative growth is 1.12.

In the case of `N#Cc1cc(Br)c(O)c(Br)c1`, the relative growth is 1.05.

Regarding `CS(=O)(=O)c1ccc(C(=O)C2C(=O)CCCC2=O)c([N+](=O)[O-])c1`, the relative growth was 1.44.

As for `N#C/N=C1\SCCN1Cc1ccc(Cl)nc1`, the relative growth was 1.18.

In the case of `N#Cc1c(Cl)c(Cl)c(Cl)c(C#N)c1Cl`, the relative growth is 1.11.

With `CC(C)N1C(=O)N(c2ccccc2)CS/C1=N\C(C)(C)C`, the relative growth was 0.913.

With `CS(=O)(=O)c1cc(C(F)(F)F)ccc1C(=O)c1cnoc1C1CC1`, the relative growth is 1.43.

Consider `Cc1nnc(-c2ccccc2)c(=O)n1N`, for which the relative growth was 0.953.

Regarding `CCc1cnc(C2=NC(C)(C(C)C)C(=O)N2)c(C(=O)O)c1` (stereo not given), the relative growth was 1.06.

Turning to `Oc1ccc(Cl)cc1Cc1cc(Cl)ccc1O`, the relative growth is 0.00911 (active).

As for `CC(C)(C)c1ccc(CSc2cnn(C(C)(C)C)c(=O)c2Cl)cc1`, the relative growth was 1.3.

The values are drawn from the supplement of paper PMC12067926.
